Source: paper PMC9911399, “Two distinct binding modes provide the RNA-binding protein RbFox with extraordinary sequence specificity”
Residue numbers refer to the chain shown, from its start. The full ranking holds about 16,000 sequences; the median of “ka relative to ugcaugu” is about 0.0091, and the highest 2% start at about 0.032. For the sample, the highest values were picked, then their nearest neighbours and some sequences at random.

B1: AGCACCG (DNA:RNA)
RNA: GGGAGACCGGAAUUCAGAUUGUCCAGCACCGUUAAAUCCCGUCGUAGCCACCA
DNA 1: CAATCTGAATTCCGGTCTCCC
DNA 2: TGGTGGCTACGACGGGATT
B2: CACGUUU (DNA:RNA)
RNA: B1 RNA with A25C, G26A, A28G, C29U, C30U, G31U
DNA 1: CAATCTGAATTCCGGTCTCCC
DNA 2: TGGTGGCTACGACGGGATT
B3: GCACCGU (DNA:RNA)
RNA: B1 RNA with A25G, G26C, C27A, A28C, C30G, G31U
DNA 1: CAATCTGAATTCCGGTCTCCC
DNA 2: TGGTGGCTACGACGGGATT
B4: GCACGUU (DNA:RNA)
RNA: GGGAGACCGGAAUUCAGAUUGUCCGCACGUUUUAAAUCCCGUCGUAGCCACCA
DNA 1: CAATCTGAATTCCGGTCTCCC
DNA 2: TGGTGGCTACGACGGGATT
B5: GCACGGU (DNA:RNA)
RNA: B4 RNA with U30G
DNA 1: CAATCTGAATTCCGGTCTCCC
DNA 2: TGGTGGCTACGACGGGATT
B6: GCACCGG (DNA:RNA)
RNA: B4 RNA with G29C, U30G, U31G
DNA 1: CAATCTGAATTCCGGTCTCCC
DNA 2: TGGTGGCTACGACGGGATT
B7: ACGUUUU (DNA:RNA)
RNA: B4 RNA with G25A, A27G, C28U, G29U
DNA 1: CAATCTGAATTCCGGTCTCCC
DNA 2: TGGTGGCTACGACGGGATT
B8: CAGCACG (DNA:RNA)
RNA: B1 RNA with A25C, G26A, C27G, A28C, C29A
DNA 1: CAATCTGAATTCCGGTCTCCC
DNA 2: TGGTGGCTACGACGGGATT
B9: CGCACGU (DNA:RNA)
RNA: B1 RNA with A25C, C30G, G31U
DNA 1: CAATCTGAATTCCGGTCTCCC
DNA 2: TGGTGGCTACGACGGGATT
B10: CGCACGG (DNA:RNA)
RNA: B1 RNA with A25C, C30G
DNA 1: CAATCTGAATTCCGGTCTCCC
DNA 2: TGGTGGCTACGACGGGATT
B11: AGCACGU (DNA:RNA)
RNA: B1 RNA with C30G, G31U
DNA 1: CAATCTGAATTCCGGTCTCCC
DNA 2: TGGTGGCTACGACGGGATT
B12: GCCACGU (DNA:RNA)
RNA: B1 RNA with A25G, G26C, C30G, G31U
DNA 1: CAATCTGAATTCCGGTCTCCC
DNA 2: TGGTGGCTACGACGGGATT

These binders were tested against T1, RBFOX1 RRM (Homo sapiens, UniProt Q9NWB1 109-208) (assay: EMSA; HiTS-Eq, 1 nM pool, 10 min; buffer printed only for the single-RNA assays: 10 mM Tris pH 7.5, 150 mM NaCl, 3.4 mM EDTA, 0.001% NP-40, 30 C). Conditions: tags: His6 N-terminal (pET28a); label: 5' 32P.
T1 sequence: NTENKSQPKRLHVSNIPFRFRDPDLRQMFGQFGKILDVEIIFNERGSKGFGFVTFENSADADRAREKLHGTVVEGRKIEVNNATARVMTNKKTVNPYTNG
Procedure, shortened: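 Purified RbFox RRM (wild type or mutant) was equilibrated for 10 min in 50 µL with 1 nM of a 5′-radiolabelled pool of RNA with 7 randomized nucleotides, its flanks annealed to DNA oligonucleotides, across increasing protein concentrations. Free RNA was separated by 8% native PAGE, excised, reverse-transcribed, PCR-barcoded and sequenced on an Illumina HiSeq 2500. Relative association constants came from read-count changes of each variant against the control reaction, normalised to the cognate motif.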
In the case of B1, the binding signal is reported as 0.00835 KA relative to UGCAUGU. In the case of B2, the binding signal is reported as 0.00574 KA relative to UGCAUGU. For B3, the binding signal was 0.0125 KA relative to UGCAUGU. With B4 the binding signal was 0.043 KA relative to UGCAUGU. B5 was tested, and the binding signal was 0.0324 KA relative to UGCAUGU. B6 was tested, and the binding signal was 0.00674 KA relative to UGCAUGU. With B7 the binding signal was 0.00473 KA relative to UGCAUGU. B8 was tested, and the binding signal was 0.0261 KA relative to UGCAUGU. For B9, the binding signal was 0.0433 KA relative to UGCAUGU. In the case of B10, the binding signal is reported as 0.0278 KA relative to UGCAUGU. For B11, the binding signal was 0.0367 KA relative to UGCAUGU. In the case of B12, the binding signal is reported as 0.011 KA relative to UGCAUGU.
